Laboratory results published in PubChem BioAssay (NCI).
Compounds without any hit were thinned out: in the full panel of roughly 83,000, 20% have a hit.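 Each cell line was grown in a 96-well plate and treated with one concentration of compound for 48 hours. Values below 10 were considered active.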 Values without a mark were called inactive. Calls of active or inactive are those of the source.

Experiments:
Experiment in all cases: NCI-60 one-dose screen, 48 h (100 = growth as untreated, 0 = no growth, -100 = all killed)
Conditions in all cases: 10 µM unless noted
[1] = system: SR leukemia
[2] = system: RPMI-8226 leukemia
[3] = system: OVCAR-8 ovarian
[4] = system: OVCAR-5 ovarian
[5] = system: OVCAR-4 ovarian
[6] = system: SK-OV-3 ovarian
[7] = system: IGROV1 ovarian
[8] = system: OVCAR-3 ovarian
[9] = system: HS 578T breast
[10] = system: NCI/ADR-RES ovarian

| Structure (SMILES) | growth [1] | growth [2] | growth [3] | growth [4] | growth [5] | growth [6] | growth [7] | growth [8] | growth [9] | growth [10] |
| --- | --- | --- | --- | --- | --- | --- | --- | --- | --- | --- |
| COc1ccc(-c2coc3c(CO)c(O)ccc3c2=O)cc1 | 25.5% | 36.6% | 73.6% | 102% | 75.6% | 84.7% | 61.2% | 9.94% (active) | 57.2% | 86.3% |
| COc1ccc(Cl)cc1NC(=O)c1cc2c([nH]1)-c1nc(NC(=O)C(C)(C)C)sc1CC2 | 28.2% | 83.8% | 26.8% | 108% | 57% | 82.1% | 65.3% | 32.8% | 44% | 40.9% |
| C=C1C(=O)O[C@H]2[C@H]1CC/C(C(=O)NCCOCCOCC(=O)Nc1ccc(OC)c(C(N)=O)c1O)=C\CC[C@@]1(C)O[C@@H]21 | 75.3% | 97.2% | 89.8% | 96.4% | 101% | 91.6% | 98.8% | 84.3% | 93% | 104% |
| CCOC(=O)C(C)(CSSCC(C)(NC(=O)c1ccc2ccccc2c1)C(=O)OCC)NC(=O)c1ccc2ccccc2c1 (stereo not given) | 61.2% | 93.4% | 90.6% | 127% | 104% | 107% | 93.3% | 110% | 118% | 105% |
| O=C(O)c1ccc(-n2cc(/C=N/Nc3ccc(Cl)cc3)c(-c3ccc(F)c(F)c3)n2)cc1 | 68.9% | 24% | 86.6% | 83.7% | 80.3% | 100% | 79.2% | 75.2% | 84.5% | 73.1% |
| COc1ccc2c(c1)OC(N)=C(C#N)C2c1ccc(F)cc1 (stereo not given) | 18.1% | 6.87% (active) | 34.4% | 56.4% | 69% | 16.6% | 53.1% | 16.9% | 18.8% | 26% |
| COc1cc(NC(=O)C#Cc2ccccc2)c(OC)cc1Cl | 12.4% | 10.8% | 38.6% | 79.4% | 93.8% | 97.8% | 4.48% (active) | 82.8% | 79.8% | 56.5% |
| C=CCn1c(SCC(=O)Nc2ccc(/C(C)=N\O)cc2)nnc1-c1cc(-c2ccc(OC)cc2)nc2ccccc12 | 33.8% | 17.3% | 15.3% | 79.4% | 53% | 52.8% | 11.1% | 37% | 46% | 13.7% |
| Clc1ccc(OCc2nc(-c3ccccc3)n[nH]2)c(Cl)c1 | 97.1% | 94% | 96.5% | 99.7% | 98.1% | 80.9% | 97.6% | 108% | 88.6% | 101% |
| COc1ccc(/C=C/C(=O)/C=C(/C=C/c2ccc(OC)c(OC)c2OC)OB(F)F)c(OC)c1OC | 0.627% (active) | 2.74% (active) | 10% | 62.9% | 47.4% | 76.8% | 26.3% | 5.1% (active) | 23.6% | 32.5% |
| CCCCNC(=O)Oc1ccc(/C(=C(/CC)Cc2ccccc2)c2ccc(OCCCN(C)C)cc2)cc1 | 22% | 42.8% | 87% | 85.6% | 74.8% | 97.6% | 71.1% | 85.2% | 84.4% | 87.2% |
| COc1ccc(-c2nn(-c3cccc(Cl)c3)cc2-c2cc(-c3ccc(Br)cc3)[nH]c(=O)c2C#N)cc1 | 35.6% | 75% | 77.9% | 105% | -34% (active) | 89.1% | 92.9% | 68% | 33% | 65% |
| C#CCn1c(-c2cc(OC)c(OC)cc2Br)nc(-c2ccccc2)c1-c1ccccc1 | 16.4% | 48.9% | 57.4% | 77.5% | 63.2% | 16% | 40.9% | 9.74% (active) | 66.8% | 10.2% |
| COc1cc(-c2nc(SCC(=O)Nc3ccc(C(C)=O)cc3)[nH]c(=O)c2C#N)cc(OC)c1OC | 7.62% (active) | 7.47% (active) | 23.2% | 51.9% | 61.5% | 34.6% | 38.4% | 0.381% (active) | 10.6% | 75.7% |
